GASC-1 inh: inhibitors of GASC-1 histone demethylase, primary screen, biochemical, fluorescence, DELFIA europium. Lysine-specific demethylase 4C (Homo sapiens), Q9H3R0. GST-JMJD2C(1-420) H3K9me3 demethylation. inhibition, % at 2.35 µM. 330,000 compounds, 0.069% hits;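 active = more than half of a compound's replicate wells show inhibition beyond 50%, single wells judged on their own value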;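 note: signal counts dimethyl H3K9 product captured on neutravidin plate; 0% = median of DMSO wells and 100% = 0.3 times that DMSO median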
m5-HT2A agonist: mouse Htr2a agonists via beta-arrestin recruitment, primary screen, cell-based, luminescence | activation, % at 7.6 µM | 5-hydroxytryptamine receptor 2A (Mus musculus), P35363 | CHO-K1 mHTR2A beta-arrestin complementation; percent of 30 µM serotonin response | 360,000 compounds, 0.66% hits | AID 624169, 2012;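 active = activation above a run cutoff, the mean activation of all tested compounds plus 3 SD, cut at about 14% in these data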;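 note: 0% = plate median of compound wells and 100% = 30 µM serotonin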
Target sequence (P35363 whole entry, looked up): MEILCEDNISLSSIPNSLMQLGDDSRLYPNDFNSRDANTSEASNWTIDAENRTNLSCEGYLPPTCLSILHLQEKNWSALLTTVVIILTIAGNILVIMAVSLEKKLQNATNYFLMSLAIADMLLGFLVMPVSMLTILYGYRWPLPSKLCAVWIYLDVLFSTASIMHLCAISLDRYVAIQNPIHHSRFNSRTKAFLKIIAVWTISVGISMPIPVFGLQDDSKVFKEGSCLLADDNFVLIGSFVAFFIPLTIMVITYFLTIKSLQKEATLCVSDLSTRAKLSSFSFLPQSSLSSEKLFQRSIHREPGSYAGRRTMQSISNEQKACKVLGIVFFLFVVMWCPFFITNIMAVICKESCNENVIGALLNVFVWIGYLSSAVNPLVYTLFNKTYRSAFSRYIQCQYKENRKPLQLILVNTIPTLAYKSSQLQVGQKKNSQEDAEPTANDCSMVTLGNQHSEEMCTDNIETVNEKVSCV
VLA-4 inh: inhibition in human VLA-4 binding assay, primary screen, VLA-4 allosteric modulator project, MLPCN library, flow cytometry, VLA-4 expressing cells; 330,000 compounds, 0.2% hits; inhibition, % (about 7 µM as worked out from the volumes in the protocol); AID 2557, 2010; Integrin alpha-4 (Homo sapiens), P13612; ligand binding flow cytometry; in the data active = inhibition above about 50%
V-ATPase pH: regulators of yeast V-ATPase proton pumping, primary screen, pHLuorin cytosolic pH fluorescence; S. cerevisiae; response, % at 10 µM; 350,000 compounds, 0.37% hits; AID 504577, 2011; in the data active = response mostly above about 7.3%, no sharp cut-off; inactive = mostly below about 5.4%; note: actives read high
Exocytosis inh: LAMP-1 surface exposure blockers, TALL-104 cells – cell-based, flow cytometry, MLPCN library, primary screen | TALL-104 LAMP-1 surface exposure; cells stimulated with thapsigargin and PMA | inhibition, % at 10 µM | 360,000 compounds, 0.66% hits | AID 651702, 2012;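 active = inhibition above about 55%, limit read from the data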
MEX-5 binding: MEX-5 zinc finger RNA-binding disruptors – biochemical, C. elegans, fluorescence polarization, MLPCN library, primary screen; Zinc finger protein mex-5 (Caenorhabditis elegans), Q9XUB2; MEX-5/FITC-TCR2 RNA binding; active compounds read low; activity score (negative = inhibition of binding), % at 10 µM; 300,000 compounds, 0.38% hits;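 active = inhibition past about -25% in most replicates, and total fluorescence under double the plate's negative control median, limit read from the data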;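 note: 0% = DMSO and -100% = 5 µM competing unlabeled TCR2 RNA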
Numbers without * were called inactive; ? = inconclusive; nt = no result given; ! = repeats disagree. Most compounds without a hit are left out; they make up all but 2.2% or so of the library.

SMILES	GASC-1 inh	m5-HT2A agonist	VLA-4 inh	V-ATPase pH	Exocytosis inh	MEX-5 binding
ClC(Cl)=C(c1ccc(Cl)cc1)c1ccc(Cl)cc1	nt	-2	41	-4	-5	nt
CCCCN1C(=N)C(CC)(CC)C(=O)NC1=O	-5	3	17	4	-1	3
CN(CCc1ccccc1)Cc1c[nH]c2ccccc12	5	-7	-1	0	2	1
CC1CC(OP(O)(=S)c2ccc(N(C)C)cc2NC(=O)c2cccs2)CC(C)(C)C1 (configuration not stated)	7	-3	-16	2	-3	1
COc1cc2c(c(OC)c1OC)-c1ccc(SC)c(=O)cc1C(N)CC2 (configuration not stated)	nt	1	nt	-4	-12	nt
COC(=O)Cn1cc(C=C2C(=O)NC(=O)NC2=O)c2ccccc21	-4	6	-3	0	-33	-27*
CCOP(=O)(OCC)c1ccc(O)cc1	5	-2	1	1	-10	2
c1ccc2c3c(ccc2c1)OCC1CONC31 (configuration not stated)	82*	nt	11	nt	nt	-2
COc1ccc2c(c1)C1OCCNC1CC2 (configuration not stated)	nt	1	nt	nt	5	nt
CC(C)N1CCN(c2ccc(O)cc2)CC1	10	-3	-9	2	3	-2
NC(=O)Cn1cc(C=C2C(=O)NC(=O)NC2=O)c2ccccc21	7	1	22	-1	-3	-74*
CCn1nc(/C=C/c2ccccc2)nc2c(=O)n(C)c(=O)nc1-2	10	-1	nt	-1	88*	-5
O=C(/C=C/c1ccc2c(c1)OCO2)c1c(O)n(CCc2ccccc2)c(=O)[nH]c1=O	-6	5	-1	1	0	?
O=C1C2CCN(CC2)C1Cc1ccc(OCc2ccccc2)cc1 (configuration not stated)	18	-3	7	-4	3	-1
COc1cc(/C=C(/C)[N+](=O)[O-])ccc1OCc1ccccc1Cl	0	-6	23	-3	85*	0
CC(C)C[C@H]1C(=O)N2CCCC2[C@]2(O)O[C@](NC(=O)[C@@H]3C=C4c5cccc6[nH]cc(c56)CC4N(C)C3)(C(C)C)C(=O)N12 (some centres not stated)	-6	30*	2	2	2	-7
CCn1nc(-c2cccs2)nc2c(=O)n(C)c(=O)nc1-2	nt	6	nt	4	79*	nt
Clc1ccc(N2CCN(Cc3ccccc3Cl)CC2)cc1	-7	10	11	0	-2	0
O=C1NC(=S)N(c2ccccc2)C(=O)/C1=C/c1ccco1	11	3	8	7.6*	2	-93*
CCn1cc(C=C2C(=O)NC(=O)NC2=O)c2ccccc21	-12	7	11	1	-13	-46*
CCOc1cc(/C=C2/C(=O)NC(=O)N(c3ccc(CC)cc3)C2=O)ccc1OC(=O)c1cccs1	8	0	-5	-5	2	2
C[C@]12CC[C@H]3[C@@H](CCC4=CC(=O)CC[C@@]43O)[C@@H]1CCC2=O	-25	8	-13	3	-1	0
COC1=CC(=O)OC(CCc2ccc3c(c2)OCO3)C1 (configuration not stated)	nt	4	nt	-2	1	nt
CN(C)[C@@H]1C(=O)C(C(N)=O)=C(O)[C@@]2(O)C(=O)C3=C(O)c4c(O)cccc4[C@@](C)(O)[C@H]3[C@H](O)[C@@H]12	-6	-4	-17	-1	0	-84*
CC(=O)c1c(O)n(-c2cccc(Cl)c2)c(=O)[nH]c1=O (tested in a mixture with another compound)	-12	5	16	1	-1	1
SMILES	GASC-1 inh	m5-HT2A agonist	VLA-4 inh	V-ATPase pH	Exocytosis inh	MEX-5 binding
CNC(=O)OCCc1n(C)cc[n+]1C	-2	3	3	-3	1	1
Cc1ccc(C(=O)O)cc1N=Nc1c(O)[nH]c(=O)[nH]c1=O	-16	1	-6	4	-5	-4
Cn1cccc1/C=C1\C(=O)NC(=O)N(CCC2=CCCCC2)C1=O	-3	-1	nt	-3	-3	-37*
Oc1cc2c(cc1O)[C@H]1c3ccccc3CN[C@@H]1CC2	-5	nt	-5	nt	nt	-57*
COc1ccc(-[n+]2c(-c3ccccc3)cc(-c3ccccc3)cc2-c2ccccc2)cc1	19	nt	nt	nt	nt	2
CN1CCC2(CC1)C(C#N)=C(N)NC(S)=C2C#N	10	2	-63	-3	0	-43*!
CCN1CCN(C(=O)COc2ccc(S(=O)(=O)N3CCOCC3)cc2C)CC1	4	3	9	-3	-11	-2
Cc1cc(/C=C2\C(=O)NC(=O)N(c3ccc(Br)cc3)C2=O)c(C)n1-c1cc(C(=O)O)cc(C(=O)O)c1	3	0	4	3	-3	-3
Cn1cccc1CNCCc1ccccc1	2	nt	13	nt	nt	-2
O=[N+]([O-])c1c(Cl)c(Cl)c(Cl)c(Cl)c1Cl	nt	5	nt	1	14	nt
COc1cc2c(c(OC)c1OC)-c1ccc(OC)c(=O)cc1C(N)CC2 (configuration not stated)	nt	1	nt	1	-2	nt
CC[C@H]1CN2CCC1C[C@H]2[C@H](O)c1ccnc2ccc(OC)cc12 (some centres not stated)	nt	-1	1	-3	-6	nt
CCN(CC)c1ccc(/C=C/[N+](=O)[O-])cc1	-4	-6	13	3	71*	12
COc1cccc(N2CCN(Cc3cccc(Cl)c3)CC2)c1	-3	7	4	1	-2	0
CC(NCc1ccccc1Cl)C(O)c1ccccc1 (configuration not stated)	-5	-2	-2	1	3	2
CC[n+]1c(/C=C/C=C/c2ccc(N(C)C)cc2)sc2ccccc21	1	-8	-354	0	-24	-28*
N=c1c2c(n(Cc3ccc(Cl)cc3Cl)c3c1CCC3)CCCC2	6	-4	17	13*	-1	-2
O=c1c2ccccc2nc(C[n+]2ccccc2)n1-c1cccc(C(F)(F)F)c1	-13	-1	6	1	20	0
